Source: PubChem (several laboratories)
Shown are actives, neighbours in structure and some others; about 2.3% of the full set was active somewhere.
Bcl-xL primary – inhibitors of human Bcl-xL. GST-Bcl-xL / FITC-Bim BH3 peptide fluorescence polarization. Q07817. AID 2129. actives 0.7% (n = 320,000). inhibition, % at 10.9 µM;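 active means inhibition above the mean of all tested compounds plus 3 SD, cutoff set per campaign, cut at about 30% in these data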;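 further: 0% = DMSO wells and 100% = unlabeled Bim-BH3 peptide competitor; inhibitors lower millipolarization by displacing the labeled peptide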
Target sequence (Q07817 whole entry, looked up): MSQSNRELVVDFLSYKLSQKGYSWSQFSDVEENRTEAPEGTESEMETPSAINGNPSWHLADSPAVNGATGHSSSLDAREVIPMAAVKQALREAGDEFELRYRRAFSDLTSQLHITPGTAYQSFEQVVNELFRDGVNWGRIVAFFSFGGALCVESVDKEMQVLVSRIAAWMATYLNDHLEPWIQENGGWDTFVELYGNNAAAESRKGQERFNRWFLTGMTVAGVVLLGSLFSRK
Bim-Mcl-1 – inhibitors of Bim-Mcl-1 interaction, human. Q07820. inhibition, % at 10 µM. Bead-based flow cytometry, Bim peptide-Mcl-1 binding. AID 1009. actives 0.1% (n = 190,000); in the data active means inhibition above about 40%;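 further: 0% = no compound tracer wells and 100% = peptide blocker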
Target sequence (Q07820 whole entry, looked up): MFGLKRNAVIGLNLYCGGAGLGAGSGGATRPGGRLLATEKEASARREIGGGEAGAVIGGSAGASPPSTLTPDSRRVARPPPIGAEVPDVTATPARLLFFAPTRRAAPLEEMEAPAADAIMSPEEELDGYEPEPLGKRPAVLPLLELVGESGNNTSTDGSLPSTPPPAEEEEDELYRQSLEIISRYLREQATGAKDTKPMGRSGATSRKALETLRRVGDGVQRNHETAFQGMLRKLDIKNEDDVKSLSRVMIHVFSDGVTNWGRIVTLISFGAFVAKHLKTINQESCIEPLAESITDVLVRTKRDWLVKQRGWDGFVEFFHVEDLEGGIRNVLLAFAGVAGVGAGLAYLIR
Mcl1 Bid PPI – Mcl-1/Bid interaction inhibition; Q07820; TR-FRET Mcl-1/Bid-Dy647 peptide binding, 1536-well; inhibition, % at 21.7 µM; actives 0.97% (n = 220,000); AID 1021;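 active means compounds that cut the binding signal by more than half at the single screening dose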;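 further: His-tagged Mcl-1 with europium anti-His antibody binding Bid BH3 peptide; 0% = Mcl-1 plus peptide wells and 100% = peptide-only wells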
GLD-1 TGE inh – GLD-1-TGE RNA interaction inhibition (C. elegans); Q17339; purified GLD-1 + fluorescein TGE RNA, fluorescence polarization; inhibition, % at 5.96 µM; actives 0.44% (n = 320,000); AID 2280;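 active means percent inhibition above a per-plate cutoff, the plate mean of test compounds plus 3 SD, cut at about 30% in these data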;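 further: 0% = DMSO wells with GLD-1 and probe and 100% = wells lacking GLD-1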
MCL1-BIM inh – disrupts human MCL1 binding to BIM-BH3 peptide | actives 0.68% (n = 320,000) | inhibition, % at 10.9 µM | AID 2057 | GST-MCL1 / FITC-Bim-BH3 fluorescence polarization;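 active means inhibition above the mean inhibition of all tested compounds plus 3 SD, set per campaign, cut at about 40% in these data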;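 further: 0% = DMSO wells and 100% = unlabeled Bim-BH3 peptide control; higher means more loss of mP so more displacement of Bim peptide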
Mcl1-Noxa inh – Mcl-1/Noxa interaction inhibition | TR-FRET Mcl-1/Noxa peptide binding, 2 h | inhibition, % at 21.7 µM | actives 1.5% (n = 220,000);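 active means compounds that cut the protein-peptide binding signal by more than 50% relative to plate controls in a single-dose test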;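 further: His-tagged Mcl-1 with rhodamine Noxa BH3 peptide and terbium anti-His antibody; 0% = Mcl-1 plus Noxa peptide wells and 100% = peptide-only wells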
Bcl-xL conf – counter-screen for MCL1 inhibitors: confirmation of human Bcl-xL inhibitors | shares compounds with MCL1-BIM inh | GST-Bcl-xL / FITC-Bim BH3 peptide FP binding | inhibition, % at 10.9 µM | actives 54% (n = 1,700);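 active means inhibition above a cutoff equal to the mean inhibition of all tested compounds plus 3 SD, cut at about 30% in these data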;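 further: 0% = DMSO wells and 100% = unlabeled Bim BH3 control peptide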
MCL1 BIM confirm – confirmation of human MCL1 and BIM-BH3 interaction inhibitors; shares compounds with MCL1-BIM inh; GST-MCL1 / FITC-Bim-BH3 fluorescence polarization; inhibition, % at 10.9 µM; actives 61% (n = 1,700);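 active means inhibition above the average of all tested compounds plus 3 SD, cut at about 40% in these data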;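 further: 0% = DMSO wells and 100% = unlabeled Bim-BH3 control peptide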
An asterisk follows results filed as active; . = no result given; + = active, no number.

SMILES	Bcl-xL primary	Bim-Mcl-1	Mcl1 Bid PPI	GLD-1 TGE inh	MCL1-BIM inh	Mcl1-Noxa inh	Bcl-xL conf	MCL1 BIM confirm
CC1C=CCC2C(=O)N(c3cccc(C(=O)Nc4ccc(F)cc4)c3)C(=O)C12 (stereo not given)	-1	.	.	4	-6	.	.	.
Nc1ccc(O)c(-c2nc3ccccc3s2)c1	51*	-3	-65	16	61*	71*	37*	38
O=C(Cn1c(=O)n(Cc2ccco2)c(=O)c2c3c(sc21)CCCC3)Nc1ccccc1	-1	-3	1	-3	-4	-23	.	.
Cc1c2ccccc2nc2c(F)c(NCCO)c(F)c(F)c12	157*	-1	-55	83*	+	-34	+	+
O=C1NC(=S)S/C1=C/c1ccc(OC(=O)c2ccco2)cc1	8	.	.	-14	-1	.	.	.
Cc1c(-n2cc(C(=O)c3cc(F)ccc3O)cc(C#N)c2=O)c(=O)n(-c2ccccc2)n1C	16	0	-27	7	14	17	.	.
O=C(N/N=C/c1ccc(-c2ccccc2C(=O)O)o1)c1cccs1	28	2	0	6	71*	79*	40*	73*
CN1C[C@@H]2C(c3ccccc3)C3(c4ccc(C#N)cc4)CC2(C3)[C@H]1c1ccccc1 (stereo not given in full)	-1	.	-84	3	-1	3	.	.
CCc1cc(C(=O)Cc2cnn(-c3ccccc3)c2)c(O)cc1O	3	-2	5	-4	4	4	.	.
CCNc1nc2c(c(=O)n(C)c(=O)n2C)n1CCCc1ccccc1	6	.	.	5	6	.	.	.
Cc1cccc(NC(=O)COC(=O)CSc2ccccc2)c1C	-2	.	.	0	0	.	.	.
Cc1cc(C)cc(N(CCC#N)C(=O)COC(=O)c2nc3nc(C)cc(C)n3n2)c1	-4	.	.	12	-3	.	.	.
COc1ccc(C(=O)NCCCN2CCCC2=O)cc1	4	-1	-10	4	0	7	.	.
Cc1ccnc(NC(c2cccnc2)c2ccc3cccnc3c2O)c1 (stereo not given)	3	0	-14	-2	1	41	.	.
N#CC1=C(N)SC(N)=C(C#N)C1c1ccoc1	67*	-4	-28	21	80*	41	4	-4
Cc1cc(SCC(=O)N/N=C/c2ccc(O)c(O)c2O)c(C)cc1Br	15	-2	18	11	51*	84*	7	34
COc1cc(C(=O)NC(C)c2ccc3ccccc3c2)cc(Cl)c1O (stereo not given)	6	.	.	6	5	.	.	.
COc1cc(SSc2cc(OC)cc([N+](=O)[O-])c2N)c(N)c([N+](=O)[O-])c1	26	.	-13	7	55*	75*	31*	53*
O=C(NCc1ccc(OC(F)(F)F)cc1)C1CC(c2cccc(F)c2)=NO1 (stereo not given)	4	.	-7	9	4	2	.	.
COc1ccc(N=Nc2nc3ccc(Br)cc3n2C)cc1	+	0	-3	176*	+	20	88*	116*
O=C(COc1ncnc2sccc12)Nc1ccc2c(c1)OCCO2	-5	-2	-54	5	-10	12	.	.
CC(=O)Nc1ccc2nc3c(=O)n(C)c(=O)n(C)c3nc2c1	132*	.	-21	65*	190*	58*	146*	190*
COC(=O)CN(c1ccccc1C)S(C)(=O)=O	2	2	-15	-3	83*	-4	13	9
N#CC1=C(N)Oc2cc(O)c(Cl)cc2C1c1ccccc1F (stereo not given)	78*	.	.	59*	57*	.	91*	118*
Cn1ccnc1SCC(=O)Nc1ccc(Br)cc1C(F)(F)F	2	.	.	6	6	.	.	.
SMILES	Bcl-xL primary	Bim-Mcl-1	Mcl1 Bid PPI	GLD-1 TGE inh	MCL1-BIM inh	Mcl1-Noxa inh	Bcl-xL conf	MCL1 BIM confirm
Oc1ccc(/C=N/NC(=S)Nc2cccnc2)c(O)c1	8	-9	-87	-3	17	-5	.	.
Cc1cccc(Cn2c(-c3ccc[nH]c3=O)nc3ccccc32)c1	-1	.	.	1	4	.	.	.
CN(C)c1ccc(O)c2c1CC1CC3[C@@H](N(C)C)C(=O)C(C(N)=O)=C(O)[C@]3(O)C(=O)C1=C2O (stereo not given in full)	15	-3	-12	3	61*	28	26	67*
O=C(c1cc2nc(-c3ccc(Cl)cc3)cc(C(F)(F)F)n2n1)N1CCOCC1	0	3	-8	3	0	16	.	.
COc1cccc(NC(=O)CSc2nnc(-c3ccco3)c(-c3ccco3)n2)c1	27	.	.	11	49*	.	35*	64*
O=C(O)CCCNc1cc(N2CCN(C(=O)c3ccco3)CC2)c2noc3c2c1C(=O)c1ccccc1-3	135*	.	.	99*	157*	.	193*	164*
O=c1cc(CSc2nnc3ccccn23)c2c(ccc3ccccc32)o1	76*	-3	-3	66*	88*	22	-8	16
Oc1[nH]c(=S)sc1C=C1N=c2ccccc2=N1	3	.	-45	3	4	17	.	.
CN(C)c1ncc(C2=C(Cl)C(=O)C(N3CCCC3)=C(Cl)C2=O)s1	57*	85*	61*	16	91*	112*	63*	85*
O=C(NN1C(=O)/C(=C/C=C/c2ccco2)SC1=S)c1ccncc1	46*	.	26	4	80*	99*	30*	45*
Cc1cc(C)c(OCC(=O)OCC(=O)NCCC2=CCCCC2)c(C)c1	5	.	.	2	2	.	.	.
NN1C(=O)/C(=C\c2ccco2)SC1=S	17	.	-39	3	55*	20	16	35
COc1ccccc1/C=c1\sc2nc(-c3ccco3)nn2c1=O	21	-2	-27	0	60*	74*	24	52*
COc1ccc(Cl)cc1CN1CCN(c2nc(C)cc(C)c2C#N)CC1	78*	-1	-8	14	85*	14	57*	82*
COc1ccccc1N1CCN(C(=O)CN(C)S(=O)(=O)c2ccc3c(c2)c(=O)n(C)c(=O)n3C)CC1	10	0	-9	6	7	-17	.	.
c1csc(C2Nc3cccc4cccc(c34)N2)c1	61*	0	-13	20	62*	.	25	22
